Measured values as given in PubChem BioAssay (NCATS).
Inconclusive results are not listed. A call without a number means that no potency is given here. Calls of active or inactive are those of the source. Unless noted, the call rests on the fitted dose curve; in most records, active means well fitted curve in the direction sought with a large enough effect; inconclusive means small, poorly fitted or top-dose-only effect, or another doubt; inactive means no such curve, though single readings can be large; an effect the other way counts as inactive or inconclusive.

Assays:
[1] = qHTS for Inhibitors of the Functional Ribonucleoprotein Complex (vRNP) of Lassa (LASV) Arenavirus: LASV Primary Screen - GLuc reporter signal (AID 1347082; calls by dose curve; tested in HEK293 reporter line; further: series mostly up to about 57 µM; nearly all actives have a fitted effect of over 60% in size)
[2] = qHTS for Inhibitors of the Functional Ribonucleoprotein Complex (vRNP) of Lassa (LASV) Arenavirus: Viability assay - alamar blue signal for LASV Primary Screen (AID 1347083; calls by dose curve; tested in HEK293 reporter line; further: series mostly up to about 57 µM; nearly all actives have a fitted effect of over 80% in size)
[3] = qHTS for Inhibitors of the Functional Ribonucleoprotein Complex (vRNP) of Lymphocytic Choriomeningitis Arenaviruses (LCMV): Viability assay - alamar blue signal for LCMV Primary Screen (AID 1347085; calls by dose curve; tested in HEK293 reporter line; further: series mostly up to about 57 µM; nearly all actives have a fitted effect of over 80% in size)
[4] = molecular target: Nucleoprotein (Lymphocytic choriomeningitis virus (strain Armstrong)) (UniProt P09992); assay: qHTS for Inhibitors of the Functional Ribonucleoprotein Complex (vRNP) of Lymphocytic Choriomeningitis Arenaviruses (LCMV): LCMV Primary Screen - GLuc reporter signal (AID 1347086; calls by dose curve; further: series mostly up to about 57 µM; nearly all actives have a fitted effect of over 70% in size)
Sequence of Nucleoprotein (Lymphocytic choriomeningitis virus (strain Armstrong)) (P09992 whole entry, looked up): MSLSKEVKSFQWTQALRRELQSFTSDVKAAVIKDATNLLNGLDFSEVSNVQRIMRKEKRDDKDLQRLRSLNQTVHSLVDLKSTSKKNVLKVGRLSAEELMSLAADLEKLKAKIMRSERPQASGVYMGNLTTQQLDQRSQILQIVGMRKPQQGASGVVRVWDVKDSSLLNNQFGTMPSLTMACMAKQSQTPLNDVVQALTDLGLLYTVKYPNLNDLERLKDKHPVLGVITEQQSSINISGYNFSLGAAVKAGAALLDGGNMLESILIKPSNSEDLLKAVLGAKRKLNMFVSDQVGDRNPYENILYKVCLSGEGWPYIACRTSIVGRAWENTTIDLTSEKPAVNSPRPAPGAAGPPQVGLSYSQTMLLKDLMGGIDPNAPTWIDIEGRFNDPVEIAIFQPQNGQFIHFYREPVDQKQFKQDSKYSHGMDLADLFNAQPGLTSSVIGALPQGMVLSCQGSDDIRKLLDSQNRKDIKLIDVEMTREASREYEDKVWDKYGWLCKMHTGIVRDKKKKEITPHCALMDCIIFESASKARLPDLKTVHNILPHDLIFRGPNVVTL

[5] = qHTS of pediatric cancer cell lines to identify multiple opportunities for drug repurposing: Primary screen for TC32 cells (AID 1347089); further: nearly all actives have a fitted effect of over 60% in size
Outline: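 Measured quantity: luminescence from CellTiter-Glo, reflecting metabolically active TC32 cells following 48 h of compound. Curves came straight from multi-point titrations, with 8 or 11 points in primary and 11 in confirmatory screening.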

[6] = qHTS of pediatric cancer cell lines to identify multiple opportunities for drug repurposing: Primary screen for DAOY cells (AID 1347090); further: nearly all actives have a fitted effect of over 55% in size; further: potency means the concentration at half of the fitted maximal effect
Outline: (§1)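 Eight- or eleven-point concentration series, 48 h treatment at 37 degrees C in growth media; readout CellTiter-Glo luminescence. Potency and efficacy were taken from the concentration-response curves.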

[7] = qHTS of pediatric cancer cell lines to identify multiple opportunities for drug repurposing: Primary screen for SJ-GBM2 cells (AID 1347091); further: potency means the concentration at half of the fitted maximal effect
Outline: as §1

[8] = qHTS of pediatric cancer cell lines to identify multiple opportunities for drug repurposing: Primary screen for A673 cells (AID 1347092); further: nearly all actives have a fitted effect of over 45% in size; further: potency means the concentration at half of the fitted maximal effect
Outline: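 Cells are plated, rested 5 h, dosed by pintool, incubated 48 h, then lysed with CellTiter-Glo and read by luminescence. DMSO is the neutral control; bortezomib at 2.3 uM final is the positive control.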

[9] = qHTS of pediatric cancer cell lines to identify multiple opportunities for drug repurposing: Primary screen for SK-N-MC cells (AID 1347093); further: series mostly up to about 46 µM
Outline: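 Metabolically active cells were quantified by ATP-dependent luminescence (CellTiter-Glo, 15 min at room temperature) following 48 h treatment. Cells had been plated at 500-1,000 per well and settled for 5 h beforehand.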

[10] = qHTS of pediatric cancer cell lines to identify multiple opportunities for drug repurposing: Primary screen for BT-37 cells (AID 1347094); further: series mostly up to about 57 µM
Outline: (§2)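 Viability was measured as metabolically active cells after 48 hours of treatment, read by CellTiter-Glo luminescence. Compounds were tested at multiple final concentrations, giving concentration-response curves.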

[11] = qHTS of pediatric cancer cell lines to identify multiple opportunities for drug repurposing: Primary screen for NB-EBc1 cells (AID 1347095)
Outline: as §2

[12] = qHTS of pediatric cancer cell lines to identify multiple opportunities for drug repurposing: Primary screen for U-2 OS cells (AID 1347096); further: nearly all actives have a fitted effect of over 50% in size
Outline: (§3)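 Cells (500-1,000/well) in growth media were settled 5 h at 37 degrees C, then given compounds for 48 h. Viability was read as CellTiter-Glo luminescence. Primary runs used MIPE at 11 points (0.78 nM-46 µM) and NPC at 8 points (0.59 nM-46 µM); follow-ups used 11 points.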

[13] = qHTS of pediatric cancer cell lines to identify multiple opportunities for drug repurposing: Primary screen for Saos-2 cells (AID 1347097); further: nearly all actives have a fitted effect of over 40% in size
Outline: as §2

[14] = qHTS of pediatric cancer cell lines to identify multiple opportunities for drug repurposing: Primary screen for SK-N-SH cells (AID 1347098); further: nearly all actives have a fitted effect of over 65% in size; further: potency means the concentration at half of the fitted maximal effect
Outline: (§4)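 Cells (500-1,000/well) rested 5 h, then received compounds for 48 h; metabolically active cells were measured by CellTiter-Glo luminescence. Final concentrations spanned up to 46 µM (MIPE, 11-point) or 0.59 nM-46 µM (NPC, 8-point) in primary screens, 11-point in follow-ups.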

[15] = qHTS of pediatric cancer cell lines to identify multiple opportunities for drug repurposing: Primary screen for NB1643 cells (AID 1347099); further: nearly all actives have a fitted effect of over 50% in size
Outline: as §2

[16] = qHTS of pediatric cancer cell lines to identify multiple opportunities for drug repurposing: Primary screen for LAN-5 cells (AID 1347100)
Outline: as §3

[17] = qHTS of pediatric cancer cell lines to identify multiple opportunities for drug repurposing: Primary screen for BT-12 cells (AID 1347101); further: nearly all actives have a fitted effect of over 25% in size
Outline: as §4

[18] = qHTS of pediatric cancer cell lines to identify multiple opportunities for drug repurposing: Primary screen for Rh18 cells (AID 1347102); further: nearly all actives have a fitted effect of over 65% in size
Outline: as §3

Structure (SMILES) | Potency [1] | Potency [2] | Potency [3] | Potency [4] | Potency [5] | Potency [6] | Potency [7] | Potency [8] | Potency [9] | Potency [10] | Potency [11] | Potency [12] | Potency [13] | Potency [14] | Potency [15] | Potency [16] | Potency [17] | Potency [18]
C[C@H](N)C(=O)c1ccccc1 | inactive | inactive | inactive | inactive | inactive | inactive | inactive | inactive | inactive | inactive | inactive | inactive | inactive | inactive | inactive | inactive | inactive | inactive
Nc1ccccc1C(=O)O | inactive | inactive | inactive | inactive | inactive | inactive | inactive | inactive | inactive | inactive | inactive | inactive | inactive | inactive | inactive | inactive | inactive | inactive
Cc1cc(CC(=O)O)c(C)n1-c1ccc(Cl)cc1 | inactive | inactive | inactive | inactive | – | – | – | – | – | – | – | – | – | – | – | – | – | –
CCN(CCO)CCn1c(Cc2ccccc2)nc2c1c(=O)n(C)c(=O)n2C | inactive | inactive | inactive | inactive | inactive | inactive | inactive | inactive | inactive | inactive | inactive | inactive | inactive | inactive | inactive | inactive | inactive | inactive
COc1cc(-c2ccc(=O)[nH]n2)ccc1OC(F)F | inactive | inactive | inactive | inactive | – | – | – | – | – | – | – | – | – | – | – | – | – | –
C[N+]1(CCF)[C@@H]2CC[C@H]1CC(OC(=O)C(O)(c1ccccc1)c1ccccc1)C2 (stereo partly specified) | inactive | inactive | inactive | inactive | inactive | inactive | inactive | inactive | inactive | inactive | inactive | inactive | inactive | inactive | inactive | inactive | inactive | inactive
C#CCN[C@@H]1CCc2ccccc21 | inactive | inactive | inactive | inactive | – | – | – | – | – | – | – | – | – | – | – | – | – | –
NC(=O)c1cc([N+](=O)[O-])cc([N+](=O)[O-])c1 | inactive | inactive | inactive | inactive | inactive | inactive | inactive | inactive | inactive | inactive | inactive | inactive | inactive | inactive | inactive | inactive | inactive | inactive
CC(=O)C1CCOC1=O (stereo unspecified) | inactive | inactive | inactive | inactive | inactive | inactive | – | inactive | inactive | inactive | inactive | inactive | inactive | inactive | inactive | inactive | inactive | inactive
COC1CC(=C(c2cccs2)c2cccs2)C[N+](C)(C)C1 (stereo unspecified) | inactive | inactive | inactive | inactive | inactive | inactive | inactive | – | inactive | inactive | inactive | inactive | inactive | inactive | inactive | inactive | – | inactive
C#C[C@]1(O)CC[C@H]2[C@@H]3CCC4=CC(=O)CC[C@]4(C)[C@H]3CC[C@@]21C | inactive | inactive | inactive | inactive | inactive | inactive | – | inactive | inactive | inactive | inactive | inactive | inactive | inactive | inactive | inactive | inactive | inactive
O=[N+]([O-])O[C@H]1CO[C@H]2[C@@H]1OC[C@H]2O[N+](=O)[O-] | inactive | inactive | inactive | inactive | inactive | inactive | – | inactive | inactive | inactive | inactive | inactive | inactive | inactive | inactive | inactive | inactive | inactive
CC(=O)NC1CCSC1=O (stereo unspecified) | inactive | inactive | inactive | inactive | inactive | inactive | inactive | inactive | inactive | inactive | inactive | inactive | – | inactive | inactive | inactive | inactive | inactive
COC(=O)[C@@H](N)CCCN/C(N)=N/[N+](=O)[O-] | inactive | inactive | inactive | inactive | inactive | inactive | – | inactive | inactive | inactive | inactive | inactive | inactive | inactive | inactive | inactive | inactive | inactive
COc1cccc(C(=O)CCN[C@@H](C)[C@H](O)c2ccccc2)c1 | inactive | inactive | inactive | inactive | inactive | 26.6 µM (active) | inactive | – | – | inactive | – | inactive | – | 30.7 µM (active) | – | – | inactive | inactive
O=C1c2ccccc2C(=O)c2ccccc21 | inactive | inactive | inactive | inactive | inactive | inactive | inactive | inactive | inactive | inactive | inactive | inactive | inactive | inactive | inactive | inactive | inactive | inactive

Structure (SMILES) | Potency [1] | Potency [2] | Potency [3] | Potency [4] | Potency [5] | Potency [6] | Potency [7] | Potency [8] | Potency [9] | Potency [10] | Potency [11] | Potency [12] | Potency [13] | Potency [14] | Potency [15] | Potency [16] | Potency [17] | Potency [18]
CN1C(=O)NC(=O)C(C)(C2=CCCCC2)C1=O (stereo unspecified) | inactive | inactive | inactive | inactive | inactive | inactive | – | inactive | inactive | inactive | inactive | inactive | inactive | inactive | inactive | inactive | inactive | inactive
c1ccc(CN2CCNCC2)cc1 | inactive | inactive | inactive | inactive | inactive | inactive | inactive | inactive | inactive | inactive | inactive | inactive | inactive | inactive | inactive | inactive | inactive | inactive
CC1(C)C(C=C(Cl)Cl)C1C(=O)OC(C#N)c1cccc(Oc2ccccc2)c1 (stereo unspecified) | inactive | inactive | inactive | inactive | inactive | inactive | inactive | inactive | inactive | inactive | inactive | inactive | inactive | – | inactive | inactive | inactive | inactive
CN1CC[C@]23c4c5ccc(O)c4O[C@H]2[C@@H](O)CC[C@H]3[C@H]1C5 | inactive | inactive | inactive | inactive | inactive | inactive | inactive | inactive | inactive | inactive | inactive | inactive | inactive | inactive | inactive | inactive | inactive | inactive
CCCCCCC(=O)CCCCCC/C=C/C[C@@H](O)[C@H](O)[C@@](N)(CO)C(=O)O | inactive | inactive | inactive | inactive | inactive | inactive | inactive | inactive | inactive | inactive | inactive | inactive | – | inactive | inactive | inactive | inactive | inactive
O=C1CN=C(c2ccccc2)c2cc([N+](=O)[O-])ccc2N1 | inactive | inactive | inactive | inactive | inactive | inactive | inactive | inactive | – | inactive | inactive | inactive | – | inactive | inactive | inactive | inactive | inactive
CC(C)=CC1C(C(=O)OCN2C(=O)C3=C(CCCC3)C2=O)C1(C)C (stereo unspecified) | inactive | inactive | inactive | inactive | inactive | inactive | 21.1 µM (active) | inactive | – | inactive | – | inactive | – | – | – | – | – | inactive
CC(C(=O)c1ccccc1)N(C)C (stereo unspecified) | inactive | inactive | inactive | inactive | inactive | inactive | – | inactive | inactive | inactive | inactive | inactive | inactive | inactive | inactive | inactive | inactive | inactive
O=c1[nH]c2ccccc2n1C1CCNCC1 | inactive | inactive | inactive | inactive | inactive | inactive | inactive | inactive | – | inactive | inactive | inactive | inactive | inactive | inactive | inactive | inactive | inactive
CCOP(=S)(OCC)Oc1ccc2c(C)c(Cl)c(=O)oc2c1 | inactive | inactive | inactive | inactive | inactive | inactive | inactive | 0.001 µM (active) | inactive | inactive | – | inactive | inactive | – | inactive | – | inactive | inactive
CC[N+]1(CC)CCC(OC(=O)C(O)(c2ccccc2)c2ccccc2)C1 (stereo unspecified) | inactive | inactive | inactive | inactive | inactive | inactive | inactive | inactive | – | inactive | inactive | inactive | inactive | inactive | inactive | inactive | inactive | inactive
COc1cc(CC(C)N)cc(OC)c1OC (stereo unspecified) | inactive | inactive | inactive | inactive | inactive | inactive | inactive | inactive | inactive | inactive | inactive | inactive | inactive | inactive | inactive | inactive | inactive | inactive
CCC1(CC)C(=O)C=CNC1=O | inactive | inactive | inactive | inactive | inactive | inactive | inactive | inactive | inactive | inactive | inactive | inactive | inactive | inactive | inactive | inactive | inactive | inactive
CC(C)(C)NCC(O)c1cc(Cl)c(N)c(C(F)(F)F)c1 (stereo unspecified) | inactive | inactive | inactive | inactive | inactive | inactive | inactive | inactive | inactive | inactive | inactive | inactive | inactive | inactive | inactive | inactive | inactive | inactive
Nc1ccc([As](=O)(O)O)cc1 | inactive | inactive | inactive | inactive | inactive | inactive | – | inactive | inactive | inactive | inactive | inactive | inactive | inactive | inactive | inactive | inactive | inactive
CCOC(=O)CC(SP(=S)(OC)OC)C(=O)OCC (stereo unspecified) | inactive | inactive | inactive | inactive | inactive | inactive | – | inactive | inactive | inactive | inactive | inactive | inactive | inactive | inactive | inactive | inactive | inactive
